# AmpC no deterg: qHTS Inhibitors of AmpC Beta-Lactamase (assay without detergent) | P00811 | AmpC nitrocefin hydrolysis, absorbance 480 nm, 0.0001% Triton | Potency, µM (titrated, usually from 57.1 µM), inactives show at the highest dose activity change, negative = inhibition, actives largely listed as inhibitors | 330,000 compounds, 0.52% hits | AID 485341, 2010;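 also: plate controls were no compound for no effect and no enzyme for full effect; nearly all actives have a fitted effect of over 20% in size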
# Target sequence (P00811 whole entry, looked up): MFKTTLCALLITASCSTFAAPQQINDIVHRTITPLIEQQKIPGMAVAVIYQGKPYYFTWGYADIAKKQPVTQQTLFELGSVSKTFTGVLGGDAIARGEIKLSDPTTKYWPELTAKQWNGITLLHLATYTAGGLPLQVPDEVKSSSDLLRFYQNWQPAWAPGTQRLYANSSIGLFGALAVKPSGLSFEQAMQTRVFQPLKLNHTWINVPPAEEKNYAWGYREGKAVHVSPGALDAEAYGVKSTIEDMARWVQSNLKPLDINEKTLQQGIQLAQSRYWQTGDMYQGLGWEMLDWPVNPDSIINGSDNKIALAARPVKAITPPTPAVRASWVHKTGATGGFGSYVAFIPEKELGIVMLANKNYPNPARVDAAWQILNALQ
#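 20 mM phosphate pH 7.0 + 0.01% (detergent screen) or 0.0001% Triton X-100; 5.3 nM AmpC reagent; cpd preinc 15 min RT; nitrocefin (800 uM stock) to start; A480 q20 s × 4 min; Activity was normalised to no-enzyme and no-compound control wells.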
# Pf growth 96h: Primary qHTS for delayed death inhibitors of the malarial parasite plastid, 96 hour incubation. Potency, µM (titrated, usually from 28.7 µM), inactives show at the highest dose activity change, negative = inhibition, actives largely listed as inhibitors. 320,000 compounds, 6.9% hits. P. falciparum luciferase reporter growth, 96 h; also: % is scaled to controls: 0 for no effect and ±100 for the full control effect
#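 Two-generation exposure (96 h) targets delayed-death phenotype. Reporter parasites carrying integrated firefly luciferase, in red cells at 2% hematocrit and 0.05% parasitemia final, kept at 37 C, 5% CO2; luminescence loss indicates inhibition.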
# Pf growth 48h: Primary qHTS for delayed death inhibitors of the malarial parasite plastid, 48 hour incubation | AID 504832, 2011 | 310,000 compounds, 5.9% hits | P. falciparum luciferase growth in erythrocytes, 48 h | Potency, µM (top dose mostly 28.7 µM), for inactives: top-dose activity change, negative = inhibition, most hits filed as inhibitors; also: % is scaled to controls: 0 for no effect and ±100 for the full control effect
#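 Read-out is firefly luciferase luminescence from an integrated reporter in P. falciparum, so falling signal marks reduced parasite growth. Infected erythrocytes were at 2% hematocrit and 0.1% parasitemia (final) in Albumax-supplemented RPMI 1640.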
# SARS PLP yeast: qHTS of Yeast-based Assay for SARS-CoV PLP; S. cerevisiae expressing SARS-CoV PLpro, growth rescue; Potency, µM (top dose mostly 32.9 µM), for inactives: top-dose activity, positive = growth rescue, usual class: activators; 330,000 compounds, 0.19% hits; calls by dose curve; also: 0% is about no effect; nearly all actives have a fitted effect of over 55% in size
# Sm TGR inh: qHTS Assay for the Inhibitors of Schistosoma Mansoni Peroxiredoxins. Potency, µM (highest dose often 114 µM), without a hit: top-dose activity change, negative = inhibition, actives largely listed as inhibitors. 360,000 compounds, 3% hits. Schistosoma mansoni thioredoxin glutathione reductase (TGR), Q962Y6. AID 485364, 2010. purified TGR, DTNB reduction, TNB absorbance 405 nm; also: % is scaled to controls: 0 for no effect and ±100 for the full control effect; nearly all actives have a fitted effect of over 60% in size
#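 First, TGR (20 nM dispensed) and NADPH were mixed with compound. Second, a 15 min room-temperature incubation followed. Third, further NADPH and then DTNB were added to start the reaction. Finally, TNB absorbance was monitored kinetically.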
# AmpC detergent: qHTS Inhibitors of AmpC Beta-Lactamase (assay with detergent); P00811; AmpC hydrolysis of nitrocefin, absorbance 480 nm, 0.01% Triton; Potency, µM (titrated, usually from 114 µM), without a hit: at the highest dose activity change, negative = inhibition, most hits filed as inhibitors; 370,000 compounds, 0.041% hits; AID 485294, 2010;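 also: 0% = no-compound wells and -100% = no-enzyme wells; nearly all actives have a fitted effect of over 25% in size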
#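 AmpC (5.3 nM in the dispensed reagent) in 20 mM phosphate pH 7.0 with 0.01% (detergent screen) or 0.0001% Triton X-100 was preincubated with compounds for 15 min at room temperature. Nitrocefin was then added from an 800 uM solution, and hydrolysis was followed at 480 nm.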
# * hit, by the source's call; ? = inconclusive; . = no result shown; [ ] = remark or other dose. Most compounds without a hit are left out; they make up all but 12% or so of the library. Unless noted, calls follow the shape of the dose curve; as a rule, active = well fitted curve in the direction sought with a large enough effect; inconclusive = small, poorly fitted or top-dose-only effect, or another doubt; inactive = no such curve, though single readings can be large; an effect the other way counts as inactive or inconclusive. Potency is read from the fitted curve at half-maximal effect.
SMILES,AmpC no deterg,Pf growth 96h,Pf growth 48h,SARS PLP yeast,Sm TGR inh,AmpC detergent
Cc1cc(C)c(S(=O)(=O)NCc2cccnc2)cc1C,-9%,12µM*,?,0%,0%,-9%
CC(C)C(CCNC(=O)CC(Cc1ccccc1)c1ccco1)c1ccco1 (configuration not stated),8%,13µM*,?,-8%,?,-6%
Cc1[nH]nc(-c2ccc(O)c(C)c2O)c1Oc1ccccc1,-57%,-2%,.,-16%,6%,-7%
CCN(CC)C(=O)C1c2ccccc2Oc2ccccc21,3%,5.2µM*,28%,-1%,-13%,4%
CCCCCCCCOc1ccc(C2CC(=O)NC2=O)cc1 (configuration not stated),17%,-4%,40%,-14%,100µM*,-16%
COc1ccc(Nc2nc(-c3cccs3)cs2)cc1,-27%,0.52µM*,316%,6%,-10%,-2%
COC(=O)c1c(N2C(=O)[C@H]3[C@@H](C2=O)[C@]2(C(=O)Nc4c(C)cccc42)N2CCC[C@@H]32)sc(C)c1C,72%,0%,0%,10%,-23%,-2%
Cc1ccccc1S(=O)(=O)Nc1nc2ccccc2nc1Cl,13%,-5%,30%,6%,-2%,2%
Cc1ccc(S(=O)(=O)NCc2ccncc2)c(C)c1C,-9%,12µM*,-17%,1%,?,-6%
Cc1nnc(SCC2=C(C(=O)O)N3C(=O)C(NC(=O)c4cccc(F)c4F)C3SC2)s1 (configuration not stated),-17%,19%,-3%,0%,10µM*,2%
CCc1nnc(NC(=O)c2ccc(COc3cccc(C)c3)o2)s1,-17%,13%,11%,-1%,-15%,-5%
COc1ccc(C(CNC(=O)Cc2ccc(Cl)cc2)N2CCOCC2)cc1 (configuration not stated),.,.,.,.,-11%,-2%
CCOC(=O)c1[nH]c(C)c(CCC(=O)Nc2cccc(C(F)(F)F)c2)c1C,.,.,.,.,-8%,22%
O=C(Nc1ccccc1N1CCCCC1)c1ccc([N+](=O)[O-])o1,-18%,8.3µM*,10µM*,-4%,-23%,-13%
CCCCN1CC2([N+](=O)[O-])C=CC(=O)C([N+](=O)[O-])(C1)C2CC(=O)c1ccccc1 (configuration not stated),-29%,64%,-11%,-12%,22µM*,?
CCOc1ccccc1NC(=O)CCNC(=O)c1ccco1,-7%,17%,16%,1%,2%,-12%
O=C(Nc1cccs1)Nc1ccc(Br)cc1F,-4%,12µM*,?,-77%,-2%,13%
Cc1ccc(-c2nn(-c3ccc(F)cc3)cc2C(=O)N(C)CC(=O)Nc2ccc(N3CCOCC3)cc2)cc1,10%,?,-19%,-4%,-4%,-17%
Cc1ccc(S(=O)(=O)N2CCC(=O)N(C(CO)Cc3ccccc3)CC2)cc1 (configuration not stated),5%,-5%,?,6%,-11%,-6%
COc1ccc(Cl)cc1S(=O)(=O)N1CCC(C(=O)NCc2ccccn2)CC1,23%,-1%,?,-3%,2%,-11%
CC(=O)c1ccc(OCC(O)CN2C(C)CCCC2C)cc1 (configuration not stated),-43%,8.3µM*,.,-5%,3%,?
O=C1Nc2c(c(=O)[nH]c(=O)n2-c2ccc(Cl)cc2)C1(NS(=O)(=O)c1ccccc1)C(F)(F)F (configuration not stated),.,.,.,.,-2%,25%
Cc1cccc(NC(=O)Cn2nnc(C(=O)NCc3ccco3)c2N)c1,-15%,?,11%,-2%,-6%,-1%
CCSc1nc2c(c(=O)n1CC)SC(C)C2 (configuration not stated),-14%,38%,-21%,2%,-1%,4%
COc1ccc(-c2csc3ncnc(N4CCN(CCO)CC4)c23)cc1,19%,-28%,-10%,0%,-3%,3%
SMILES,AmpC no deterg,Pf growth 96h,Pf growth 48h,SARS PLP yeast,Sm TGR inh,AmpC detergent
COc1cc(NC(=S)NC(=O)c2cccs2)ccc1NC(=O)C(C)C,-14%,-18%,2%,-7%,18µM*,-5%
COc1ccc(N=C2SC(CC(=O)Nc3ccccc3)C(=O)N2CCN2CCOCC2)cc1 (configuration not stated),146%,-2%,-5%,-11%,-8%,-2%
CCCCNS(=O)(=O)c1ccc(NC(=O)c2c(-c3ccccc3Cl)noc2C)cc1,-25%,5.2µM*,.,0%,8%,-3%
COc1ccc(N/C(=N/c2nc(C)cc(C)n2)NC(=O)Nc2ccc(Cl)c(Cl)c2)c(OC)c1,-46%,10µM*,12µM*,3%,-10%,-2%
O=C(O)c1ccc(NC(=S)Nc2ccccc2)cc1,-19%,82%,49%,-15%,-25%,-8%
Nc1nc(N)nc(-c2cc(Cl)ccc2Cl)n1,.,8.5µM*,-5%,.,.,.
Cc1cccc(NC(=S)NCCC(C)C)c1,-18%,12µM*,?,-11%,0%,22%
O=C(Nc1cccc(S(=O)(=O)N2CCCCC2)c1)c1ccccc1NS(=O)(=O)c1ccc(F)cc1,-40%,8.3µM*,12µM*,2%,-1%,-2%
COc1ccc(/C=C2/C(=O)NC(=S)N(C3CC3)C2=O)cc1CN1C(=O)c2ccccc2C1=O,-35%,?,4%,?,11µM*,-5%
COc1ccc(/C=C2\SC(=O)N(CC(=O)NC3CCS(=O)(=O)C3)C2=O)cc1 (configuration not stated),-12%,110%,48%,1%,0%,-6%
CC1(C)Cc2ccccc2-c2nnc(-c3ccccc3)n21,-10%,.,-9%,-6%,-3%,?
CCOC(=O)Cn1c(=O)oc2cc(S(=O)(=O)Nc3cc(OC)cc(OC)c3)ccc21,.,.,.,.,6%,-13%
COc1ccccc1NS(=O)(=O)c1cc(C(=O)N2CCN(C/C=C/c3ccccc3)CC2)ccc1C,-11%,-15%,11%,?,35µM*,6%
Cc1ccc(CNC(=O)c2cnn(-c3cccc(C)c3)c2C2CCN(C(=O)OC(C)(C)C)CC2)cc1,.,.,.,.,7%,18%
O=C(Nc1ccc(F)cc1)c1ccc2c(=O)n3c(nc2c1)CCCCC3,-23%,4.7µM*,87%,-7%,4%,-5%
CCOc1ccc(NC(=O)COc2nsnc2N2CCCCC2)cc1,-14%,12µM*,-5%,0%,31%,-15%

# Source: PubChem (National Center for Advancing Translational Sciences (NCATS))
